# Source: PubChem BioAssay (NCATS)
# Inconclusive results are not listed. Entries that show only a call come without a potency. Activity calls are given as the source filed them. The call rests on the fitted dose curve; in most records, active means well fitted inhibition curve with a large enough effect; inconclusive means small, poorly fitted or top-dose-only effect; inactive means flat fitted curve, though single readings scatter. Numbered stars: 1 amine (or outer) side, 2 acyl side, 3 side chain; on linkers, the order of the positions; unused ones are H or OH. Bridge positions count the residues as written; N and C are the ends. Square brackets hold non-standard residues; d marks the D form. Peptide text beside a SMILES is read from it. I, II: the chains in the order shown. Actinocin(9to1) = Cc1c2oc3c(C)ccc(C(=O)[*:1])c3nc-2c(C(=O)[*:2])c(N)c1=O; aThr = C[C@H](O)[C@H](N)C(=O)O; NMeV = CN[C@H](C(=O)O)C(C)C; Sar = CNCC(=O)O
# System: Zika virus NS2B-NS3 protease
# Experiment: Primary screen GU AMC qHTS for Zika virus inhibitors (AID 1347154); further: nearly all actives have a fitted effect of over 70% in size
# Conditions: Zika NS2B-NS3 unlinked protease, AMC fluorogenic substrate; series mostly up to 54.1 µM
# Description: Avindra Nath, Ph.D., National Institute of Neurological Disorders and Stroke (NINDS), Bethesda, MD
# Radhakrishnan Padmanabhan, Ph.D., Georgetown University (GU), Washington D.C.
# Zika Virus causes congenital defects, including microcephaly and is associated with Guillain-Barre syndrome, eningoencephalitis and myelitis in infected adult. […] Using a target-based approach, we hope to establish a screening paradigm to uncover novel, cell-active NS2B-NS3 protease (Zika Virus) specific inhibitors from NCATS' collection of small molecules using qHTS.
# Early Translation Branch (ETB)
# National Center for Advancing Translational Sciences (NCATS), Rockville, MD
# National Institute of Health (NIH), Bethesda, Maryland
# Padmanabhan lab provided the NS2B hydrophilic domain and NS3 protease domain in a noncovalent complex used for the unlinked assay. Control compound aprotinin is obtained from Thermo Scientific (#78432; Waltham, Massachusetts). NS2B-NS3 AMC substrate (Bz-Nle-Lys-Arg-Arg-AMC; Nle-KRR-AMC) purchased from Bachem (#I-1995; Torrance, CA). Ac-VKTGKR-AMC purchased from Genscript or Bachem, Ac-FAAGKR-AMC purchased from Genscript, Ac-GLVKRR-AMC purchased from Genscript, Ac-LKKR-AMC purchased from Genscript.
# GU AMC unlinked NS2B-NS3 protease qHTS protocol
# Briefly, 3 microL of Zika virus unlinked NS2B-NS3 protease (25 nM for linked final concentration), in assay buffer (10 mM Tris-HCl pH 8.0 with 0.01% Tween 20) was dispensed into a 1,536-well solid-bottom black plate (Greiner Bio One, Monroe, NC). […] Plates were then read immediately on a ViewLux High-throughput CCD imager (PerkinElmer, Waltham, MA) equipped with standard UV fluorescence optics (340(30) nm excitation, 450(20) nm emission) then incubated (room temperature, protected from light) for 15 minutes (~20% conversion). The change in fluorescence intensity over the 15-minute reaction period was normalized against no-inhibitor and no-enzyme controls and the resulting percent inhibition data were fitted to a 4-parameter Hill equation. Aprotinin was used as the intraplate control.
# Potency means the concentration at half of the fitted maximal effect.
SMILES,"activity change, negative = inhibition",Potency
COC(=O)CNC(=O)C(=O)OC,11.4% [at 6.83 µM] (inactive),–
CCOC(=O)O[C@H](C)OC(=O)C1N2C(=O)[C@H](NC(=O)[C@H](N)c3ccccc3)C2SC1(C)C (stereo not given in full),–,26.7 µM (active)
CCCCCCCCCCCCCCCCCCc1ccc(C(=O)/C=C/C(=O)O)cc1,–,inactive
CC1=C(C(=O)OC(C)C)[C@@H](c2cccc3nonc23)C([N+](=O)[O-])=C(C)N1,–,inactive
COc1cc(N)c(Cl)cc1C(=O)N[C@H]1CCN(CCCOc2ccc(F)cc2)C[C@@H]1OC,–,inactive
COc1cc(/C=C(\C#N)C(N)=O)cc(CSc2nc3ccccc3s2)c1O,–,inactive
S=C(NCCCc1cnc[nH]1)NCCCN(Cc1ccc(Cl)c(Cl)c1)c1ccc(Br)cn1,–,inactive
Cc1cc2nc3c(=O)[nH]c(=O)nc-3n(C)c2cc1C=O,–,inactive
COc1ccc(-c2ccc(=N)n(CCCC(=O)O)n2)cc1,–,inactive
C#C[C@]1(O)CC[C@H]2[C@H]3CCC4=Cc5oncc5C[C@]4(C)[C@@H]3CC[C@]21C,–,inactive
CC[N+](CC)(CC)CCOc1ccc(/C=C\c2ccccc2)cc1,–,inactive
N[C@@H](CO)C(=O)O,–,inactive
CCCCCCCC/C=C\C/C=C\C/C=C\CCCC(=O)O,-5.55% [at 6.83 µM] (inactive),–
O=C(c1ccc(F)cc1)C1CCN(CCCCc2ccccc2)CC1,–,inactive
CCOC(=O)C(CCc1ccccc1)NC1CCc2ccccc2N(CC(=O)O)C1=O (stereo not given),–,inactive
c1ccc(CN2CCC3(CCc4ccccc43)CC2)cc1,–,inactive
CS(=O)(=O)Nc1ccc([N+](=O)[O-])cc1OC1CCCCC1,–,inactive
NCCC[C@@H](N)C(=O)O,–,inactive
CCCCC(C)(O)C/C=C/[C@H]1[C@H](O)CC(=O)[C@@H]1CCCCCCC(=O)O (stereo not given in full),14% [at 6.83 µM] (inactive),–
CCCCC[C@H](O)/C=C/[C@H]1C=CC(=O)[C@@H]1C/C=C\CCCC(=O)O,7.12% [at 6.83 µM] (inactive),–

SMILES,"activity change, negative = inhibition",Potency
CC[N+]1(C)C2CCC1CC(OC(=O)[C@H]1CCC(C(=O)OC3CC4CCC(C3)[N+]4(C)CC)(c3ccccc3)c3ccccc31)C2 (stereo not given in full),–,inactive
NC(N)=NCCNS(=O)(=O)c1cccc2cnccc12,–,inactive
c1ccc(N2CCN(CCCOc3ccc4c(c3)OCO4)CC2)cc1,–,inactive
CN1CCN(CCc2ccc(Cl)c(Cl)c2)CC1,–,inactive
CC[C@@](N)(C(=O)O)c1ccc(C(=O)O)cc1,–,inactive
Cc1ccc(/C=C2/CNC/C(=C\c3ccc(C)cc3)C2=O)cc1,–,inactive
NC1(C(=O)O)CCC1,–,inactive
"Cc1c2oc3c(C)ccc(C(=O)N[C@@H]4C(=O)N[C@@H](C(C)C)C(=O)N5CCC[C@@H]5C(=O)N(C)CC(=O)N(C)[C@@H](C(C)C)C(=O)O[C@H]4C)c3nc-2c(C(=O)N[C@@H]2C(=O)N[C@@H](C(C)C)C(=O)N3CCC[C@@H]3C(=O)N(C)CC(=O)N(C)[C@@H](C(C)C)C(=O)O[C@H]2C)c(N)c1=O (I: [aThr]V[dP][Sar][NMeV] / II: [aThr]V[dP][Sar][NMeV]; ester I:1-I:C, II:1-II:C; linker I:N-II:N via Actinocin(9to1))",–,inactive
CSc1ccc([C@H]2CN3CCC[C@H]3c3ccccc32)cc1,–,inactive
COc1cc(CNC(=O)CCCC/C=C\C(C)C)ccc1O,–,inactive
Nc1ncnc2c1ncn2[C@@H]1O[C@H](C(=O)NC2CC2)[C@@H](O)[C@H]1O,–,inactive
Nc1nc2c(ncn2[C@@H]2O[C@H](COP(=O)(O)OP(=O)(O)O)[C@@H](O)[C@H]2O)c(=O)[nH]1,–,inactive
O=C1CCc2c(ccc3ccccc23)O1,–,inactive
CC(C)(C)NC[C@H](O)c1ccc(O)c(CO)c1,–,inactive
CCCCCCN(CCCCCC)C(=O)Cc1c(-c2ccc(Cl)cc2)[nH]c2ccc(Cl)cc12,–,inactive
CCCCCCCCCCCCC/C=C\[C@@H](O)[C@H](CO)NC(C)=O,–,inactive
OC[C@H]1O[C@@H](n2cnc3c(NC4CCCC4)nc(Cl)nc32)[C@H](O)[C@@H]1O,–,inactive
Cc1noc(NS(=O)(=O)c2cccc3c(N(C)C)cccc23)c1C,–,inactive
CNC(=O)[C@H]1O[C@H](n2cnc3c(NCc4cccc(I)c4)nc(Cl)nc32)[C@@H](O)[C@@H]1O,–,inactive
C[C@@](N)(C(=O)O)[C@@H]1C[C@@H]1C(=O)O,–,inactive
